This assay relates to E18 rat cortical neuron-glia co-culture. Briefly: myelination (MBP fiber length per Olig2+ nucleus), % of 1 µM DAPT response (DMSO = 0) (% of DAPT); higher = more myelination, active = 50 or more. The following applies: 5 µM; treatment time: 8 days (DIV5-DIV13). In short, it runs like this:
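Primary E18 rat cortical co-cultures (papain-dissociated, 20,000 cells/well on poly-d-lysine/laminin 96-well plates) received library compounds at 1 or 5 µM in myelination medium from DIV5 to DIV13. Cells were fixed in 4 % paraformaldehyde and immunostained for MBP and Olig2 with DAPI, and four 10X fields per well in duplicate wells were analysed. Myelination was continuous straight MBP fiber length per Olig2+ nucleus, normalised to 0.1 % DMSO (0) and a 1 µM positive control (100).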
As for `CN1CCCCC1CCN1c2ccccc2Sc2ccc([S+](C)[O-])cc21` (configuration not stated) [Mesoridazine], the myelination was -20.4 (inactive).
The figure for `NC12CC3CC(CC(C3)C1)C2` [Amantadine] is 0.678 (inactive).
For the compound `CN1CCN(c2c(F)cc3c(=O)c(C(=O)O)cn4c3c2SCC4)CC1` [Rufloxacin], the myelination was -35.3 (inactive).
With `COc1cc(N)c(Cl)cc1C(=O)NC1CCN(CCCOc2ccc(F)cc2)CC1OC` (configuration not stated) [Cisapride], the myelination was -10.2 (inactive).
Then `COc1ccc(C2CNC(=O)C2)cc1OC1CCCC1` (configuration not stated) [Rolipram], with -53.6 (inactive).
For the compound `CCCCN1CCCCC1C(=O)Nc1c(C)cccc1C` (configuration not stated) [Bupivacaine], the myelination was -16.6 (inactive).
As for `O=C(CCCN1CC=C(n2c(=O)[nH]c3ccccc32)CC1)c1ccc(F)cc1` [Droperidol], the myelination was -16.6 (inactive).
Turning to `CCCC(CCC)C(=O)O` [Valproic Acid], the myelination was -3.27 (inactive).
`COc1cc(C[C@@H](CO)[C@H](CO)Cc2ccc(O)c(OC)c2)ccc1O` [Secoisolariciresinol]: the myelination is -8.85 (inactive).
Consider `C[C@H]1O[C@@H](O[C@H]2[C@@H](O)C[C@H](O[C@H]3[C@@H](O)C[C@H](O[C@H]4CC[C@@]5(C)[C@H](CC[C@@H]6[C@@H]5C[C@@H](O)[C@]5(C)[C@@H](C7=CC(=O)OC7)CC[C@]65O)C4)O[C@@H]3C)O[C@@H]2C)C[C@H](O)[C@@H]1O` [Digoxin], for which the myelination came to 68.2.
Turning to `O=C1CC[C@@H](C(=O)N2CSC[C@H]2C(=O)O)N1` [Pidotimod], the myelination is -4.26 (inactive).
The figure for `CN(CCO)CC(O)Cn1cnc2c1c(=O)n(C)c(=O)n2C` (configuration not stated) [Jupal] is -10.5 (inactive).

The values above are taken from the supplement of paper PMC4840960.
